Test results: PubChem BioAssay (NCI)
Several values for one entry are separate records, joined by “and”; a condition that tells them apart may be missing. Identical values can stand only once. About 83,000 compounds went through this panel and 20% of them were active in at least one assay; those are over-represented in the sample as a whole.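 Plates (96-well) were seeded with cells, treated with compound at one concentration, and incubated for 48 hours before percent growth was determined.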

Legend:
Assay in all cases: NCI-60 one-dose screen, 48 h (100 = growth as untreated, 0 = no growth, -100 = all killed); active = growth percent below 10; inactive = the rest
SR leukemia = conditions: 10 µM unless noted
RPMI-8226 leukemia = test system: RPMI-8226 leukemia
OVCAR-8 ovarian = test system: OVCAR-8 ovarian
OVCAR-5 ovarian = test system: OVCAR-5 ovarian
OVCAR-4 ovarian = test system: OVCAR-4 ovarian
SK-OV-3 ovarian = test system: SK-OV-3 ovarian
IGROV1 ovarian = test system: IGROV1 ovarian
OVCAR-3 ovarian = test system: OVCAR-3 ovarian
HS 578T breast = test system: HS 578T breast
NCI/ADR-RES ovarian = test system: NCI/ADR-RES ovarian

Measured: growth

CC(=O)Oc1cc(C)c(OC(C)=O)c(C)c1C
inactive: SR leukemia 118% | RPMI-8226 leukemia; 10 µM unless noted 92.1% | OVCAR-8 ovarian; 10 µM unless noted 99.8% | OVCAR-5 ovarian; 10 µM unless noted 125% | OVCAR-4 ovarian; 10 µM unless noted 125% | SK-OV-3 ovarian; 10 µM unless noted 125% | IGROV1 ovarian; 10 µM unless noted 122% | OVCAR-3 ovarian; 10 µM unless noted 119% | HS 578T breast; 10 µM unless noted 91.1% | NCI/ADR-RES ovarian; 10 µM unless noted 95.2%

O=C(c1ccc(Cl)cc1)C1C(c2ccccc2)C1[N+](=O)[O-] (centres undefined)
inactive: SR leukemia 78% | RPMI-8226 leukemia; 10 µM unless noted 96.3% | OVCAR-8 ovarian; 10 µM unless noted 99% | OVCAR-5 ovarian; 10 µM unless noted 109% | OVCAR-4 ovarian; 10 µM unless noted 99% | SK-OV-3 ovarian; 10 µM unless noted 105% | IGROV1 ovarian; 10 µM unless noted 103% | OVCAR-3 ovarian; 10 µM unless noted 97.8% | HS 578T breast; 10 µM unless noted 96% | NCI/ADR-RES ovarian; 10 µM unless noted 99.7%

COc1ccc(/C=N/NC(N)=S)cc1
inactive: SR leukemia 107% | RPMI-8226 leukemia; 10 µM unless noted 88.9% | OVCAR-8 ovarian; 10 µM unless noted 100% | OVCAR-5 ovarian; 10 µM unless noted 93.7% | OVCAR-4 ovarian; 10 µM unless noted 89.8% | SK-OV-3 ovarian; 10 µM unless noted 106% | IGROV1 ovarian; 10 µM unless noted 76.9% | OVCAR-3 ovarian; 10 µM unless noted 111% | HS 578T breast; 10 µM unless noted 101% | NCI/ADR-RES ovarian; 10 µM unless noted 96.7%

CCOC(=O)CN1CCC(C(=O)OCC)CC1
inactive: SR leukemia 124% | RPMI-8226 leukemia; 10 µM unless noted 95.8% | OVCAR-8 ovarian; 10 µM unless noted 106% | OVCAR-5 ovarian; 10 µM unless noted 104% | OVCAR-4 ovarian; 10 µM unless noted 108% | SK-OV-3 ovarian; 10 µM unless noted 99.1% | IGROV1 ovarian; 10 µM unless noted 122% | OVCAR-3 ovarian; 10 µM unless noted 117% | HS 578T breast; 10 µM unless noted 106% | NCI/ADR-RES ovarian; 10 µM unless noted 110%

O=C1c2cccnc2-c2ncccc21
inactive: SR leukemia 120% [100 µM] | RPMI-8226 leukemia; 10 µM unless noted 99.8% [100 µM] | OVCAR-8 ovarian; 10 µM unless noted 106% [100 µM] | OVCAR-5 ovarian; 10 µM unless noted 122% [100 µM] | OVCAR-4 ovarian; 10 µM unless noted 109% [100 µM] | SK-OV-3 ovarian; 10 µM unless noted 107% [100 µM] | IGROV1 ovarian; 10 µM unless noted 113% [100 µM] | OVCAR-3 ovarian; 10 µM unless noted 110% [100 µM] | HS 578T breast; 10 µM unless noted 89.5% [100 µM] | NCI/ADR-RES ovarian; 10 µM unless noted 102% [100 µM]

O=C1Cc2ccccc2C(=O)N1
inactive: SR leukemia 30.4% | RPMI-8226 leukemia; 10 µM unless noted 48.9% | OVCAR-8 ovarian; 10 µM unless noted 56.2% | OVCAR-5 ovarian; 10 µM unless noted 96.1% | OVCAR-4 ovarian; 10 µM unless noted 63.4% | SK-OV-3 ovarian; 10 µM unless noted 98.9% | IGROV1 ovarian; 10 µM unless noted 76.8% | OVCAR-3 ovarian; 10 µM unless noted 76.3% | HS 578T breast; 10 µM unless noted 103% | NCI/ADR-RES ovarian; 10 µM unless noted 91.8%

CS/C(=C\c1ccc(C(=O)c2ccc(C)cc2)n1C)S(C)=O (centres undefined)
inactive: SR leukemia 30.9% [100 µM] | RPMI-8226 leukemia; 10 µM 70.2% | RPMI-8226 leukemia; 100 µM 56.9% | OVCAR-8 ovarian; 10 µM 91% | OVCAR-8 ovarian; 100 µM 82.3% | OVCAR-5 ovarian; 10 µM 105% | OVCAR-5 ovarian; 100 µM 102% | OVCAR-4 ovarian; 10 µM 89% | OVCAR-4 ovarian; 100 µM 69.2% | SK-OV-3 ovarian; 10 µM 103% | SK-OV-3 ovarian; 100 µM 87.6% | IGROV1 ovarian; 10 µM 93.2% | IGROV1 ovarian; 100 µM 82.9% | OVCAR-3 ovarian; 10 µM 114% | OVCAR-3 ovarian; 100 µM 69% | HS 578T breast; 10 µM 91.2% | HS 578T breast; 100 µM 90.6% | NCI/ADR-RES ovarian; 10 µM 76.8% | NCI/ADR-RES ovarian; 100 µM 52.7%

O=c1[nH]c(=O)n(C2OC(CO)C(O)C2O)cc1I (centres undefined)
inactive: SR leukemia 96.1% and 114% | RPMI-8226 leukemia; 10 µM unless noted 107% | OVCAR-8 ovarian; 10 µM unless noted 98.9% and 95.7% | OVCAR-5 ovarian; 10 µM unless noted 107% and 104% | OVCAR-4 ovarian; 10 µM unless noted 100% and 102% | SK-OV-3 ovarian; 10 µM unless noted 110% and 102% | IGROV1 ovarian; 10 µM unless noted 103% and 106% | OVCAR-3 ovarian; 10 µM unless noted 117% and 121% | HS 578T breast; 10 µM unless noted 108% and 98.3% | NCI/ADR-RES ovarian; 10 µM unless noted 109% and 97.4%

O=C(NC(CSSCC(NC(=O)OCc1ccccc1)C(=O)O)C(=O)O)OCc1ccccc1 (centres undefined)
inactive: SR leukemia 67.8% and 77.7% | RPMI-8226 leukemia; 10 µM unless noted 64.7% and 95.7% | OVCAR-8 ovarian; 10 µM unless noted 79.5% and 103% | OVCAR-5 ovarian; 10 µM unless noted 90.9% and 99.3% | OVCAR-4 ovarian; 10 µM unless noted 68.3% and 104% | SK-OV-3 ovarian; 10 µM unless noted 107% and 83.5% | IGROV1 ovarian; 10 µM unless noted 73.1% and 106% | OVCAR-3 ovarian; 10 µM unless noted 97.7% and 105% | HS 578T breast; 10 µM unless noted 99.9% and 104% | NCI/ADR-RES ovarian; 10 µM unless noted 97.2% and 101%

CCN(CC)C(CC(=O)c1ccccc1)C(=O)c1ccccc1 (centres undefined)
inactive: SR leukemia 29% | RPMI-8226 leukemia; 10 µM unless noted 86.5% | OVCAR-8 ovarian; 10 µM unless noted 96.6% | OVCAR-5 ovarian; 10 µM unless noted 113% | OVCAR-4 ovarian; 10 µM unless noted 93.3% | SK-OV-3 ovarian; 10 µM unless noted 114% | IGROV1 ovarian; 10 µM unless noted 110% | OVCAR-3 ovarian; 10 µM unless noted 92.5% | HS 578T breast; 10 µM unless noted 113% | NCI/ADR-RES ovarian; 10 µM unless noted 101%

COc1ccc(/C=N/Nc2nc3ccccc3s2)cc1
inactive: SR leukemia 87.9% | RPMI-8226 leukemia; 10 µM unless noted 104% | OVCAR-8 ovarian; 10 µM unless noted 105% | OVCAR-5 ovarian; 10 µM unless noted 103% | OVCAR-4 ovarian; 10 µM unless noted 87.5% | SK-OV-3 ovarian; 10 µM unless noted 90% | IGROV1 ovarian; 10 µM unless noted 68.5% | OVCAR-3 ovarian; 10 µM unless noted 86.4% | HS 578T breast; 10 µM unless noted 105% | NCI/ADR-RES ovarian; 10 µM unless noted 98.7%
